Results from PubChem BioAssay AID1159580 (chemical genetic matrix, 2015).
About 2,000 (36%) of roughly 5,500 compounds were called active. Another 18% or so got no clear call; they are omitted. Cut-off read from the data, not from the text of the source: active = normalized growth mostly below about 0.91 (no sharp cut-off); inconclusive = no clear call, values can overlap the other calls; inactive = mostly above about 0.92. The list shows a part of the results.

Experiment: chemical genetic growth profiling, strain panel (AID 1159580);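 note: tested at 20 µM; growth read once vehicle control cultures reached saturation at 30 °C; 1 = growth at the plate median or of vehicle wells; lower values mean less growth of the strain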
Conditions: S. cerevisiae deletion strains, growth OD

Measured: normalized growth

O=C1C=CC(=O)c2c(O)c(Cl)c(Cl)c(O)c21
inactive: locus YER111C, strain swi4, hits give low values 0.984 | locus YJL129C, strain trk1, hits give low values 0.965 | locus YML120C, strain ndi1, hits give low values 0.928 | locus YOR290C, strain snf2, hits give low values 0.963
active: locus YAL021C, strain ccr4, hits give low values 0.0743 | locus YAL026C, strain drs2, hits give low values 0.0712 | locus YAL030W, strain snc1, hits give low values 0.065 | locus YBL061C, strain skt5, hits give low values 0.0691 | locus YBR009C, strain hhf1, hits give low values 0.0757 | locus YBR023C, strain chs3, hits give low values 0.0713 | locus YBR171W, strain sec66, hits give low values 0.0854 | locus YBR231C, strain swc5, hits give low values 0.0695 | locus YBR279W, strain paf1, hits give low values 0.0653 | locus YCL011C, strain gbp2, hits give low values 0.0661 | locus YCL016C, strain dcc1, hits give low values 0.0723 | locus YCL061C, strain MRC1, hits give low values 0.0708 | locus YCL069W, strain vba3, hits give low values 0.0675 | locus YCR088W, strain abp1, hits give low values 0.0687 | locus YDL005C, strain med2, hits give low values 0.0837 | locus YDL040C, strain nat1, hits give low values 0.0677 | locus YDR001C, strain nth1, hits give low values 0.0651 | locus YDR069C, strain doa4, hits give low values 0.0731 | locus YDR137W, strain rgp1, hits give low values 0.816 | locus YDR159W, strain sac3, hits give low values 0.817 | locus YDR195W, strain ref2 0.72 | locus YDR297W, strain sur2, hits give low values 0.0653 | locus YDR334W, strain swr1, hits give low values 0.0709 | locus YDR335W, strain msn5, hits give low values 0.0705 | locus YDR392W, strain spt3, hits give low values 0.11 | locus YEL003W, strain gim4, hits give low values 0.0616 | locus YEL037C, strain rad23, hits give low values 0.0635 | locus YEL061C, strain CIN8 (second series), hits give low values 0.0685 | locus YER015W, strain faa2, hits give low values 0.0696 | locus YER016W, strain bim1, hits give low values 0.0673 | locus YER155C, strain BEM2 (second series), hits give low values 0.101 | locus YFR010W, strain ubp6, hits give low values 0.0771 | locus YGL167C, strain pmr1, hits give low values 0.0844 | locus YGL173C, strain kem1, hits give low values 0.0767 | locus YGL227W, strain vid30, hits give low values 0.0694 | locus YGL240W, strain doc1, hits give low values 0.087 | locus YGL253W, strain hxk2, hits give low values 0.0606 | locus YHR013C, strain ard1, hits give low values 0.118 | locus YHR027C, strain rpn1, hits give low values 0.0722 | locus YHR030C, strain SLT2, hits give low values 0.114 | locus YHR079C, strain IRE1, hits give low values 0.132 | locus YHR142W, strain chs7, hits give low values 0.0821 | locus YJL092W, strain hpr5, hits give low values 0.066 | locus YJL095W, strain BCK1 (second series), hits give low values 0.0647 | locus YJL095W, strain BCK1, hits give low values 0.118 | locus YJL115W, strain asf1, hits give low values 0.0821 | locus YJL154C, strain vps35, hits give low values 0.0659 | locus YJL164C, strain tpk1, hits give low values 0.076 | locus YJL166W, strain qcr8, hits give low values 0.0693 | locus YJL187C, strain SWE1, hits give low values 0.0656 | locus YJR066W, strain TOR1, hits give low values -0.00728 | locus YKL160W, strain elf1, hits give low values 0.0955 | locus YKR026C, strain gcn3, hits give low values 0.0721 | locus YKR091W, strain srl3, hits give low values 0.0686 | locus YLL001W, strain dnm1, hits give low values 0.0682 | locus YLL026W, hits give low values 0.065 | locus YLL041C, strain sdh2, hits give low values 0.0651 | locus YLR027C, strain aat2, hits give low values 0.0649 | locus YLR113W, strain HOG1, hits give low values 0.129 | locus YLR221C, strain rsa3, hits give low values 0.0719 | locus YLR258W, strain gsy2, hits give low values 0.0692 | locus YLR262C, strain YPT6 (second series), hits give low values 0.0889 | locus YLR320W, strain mms22, hits give low values 0.0961 | locus YLR342W, strain FKS1, hits give low values 0.0745 | locus YLR357W, strain rsc2, hits give low values 0.136 | locus YLR370C, strain arc18, hits give low values 0.0692 | locus YLR384C, strain iki3, hits give low values 0.0665 | locus YMR058W, strain fet3, hits give low values 0.0663 | locus YMR125W, strain sto1, hits give low values 0.0829 | locus YMR129W, hits give low values 0.0652 | locus YMR205C, strain PFK2, hits give low values 0.0948 | locus YMR231W, strain pep5, hits give low values 0.0753 | locus YNL071W, strain lat1, hits give low values 0.0684 | locus YNL183C, strain NPR1, hits give low values 0.021 | locus YNL209W, strain ssb2, hits give low values 0.0691 | locus YNL248C, strain rpa49, hits give low values 0.0871 | locus YNL322C, strain KRE1 (second series), hits give low values 0.0721 | locus YNR049C, strain mso1, hits give low values 0.0642 | locus YOR001W, strain rrp6, hits give low values 0.0755 | locus YOR070C, strain gyp1, hits give low values 0.0663 | locus YOR080W, strain dia2, hits give low values 0.104 | locus YOR083W, strain WHI5, hits give low values 0.0727 | locus YOR106W, strain vam3, hits give low values 0.0721 | locus YOR231W, strain MKK1, hits give low values 0.129 | locus YOR265W, strain rbl2, hits give low values 0.0661 | locus YOR270C, strain vph1, hits give low values 0.108 | locus YPL051W, strain arl3, hits give low values 0.0733 | locus YPL078C, strain atp4, hits give low values 0.852 | locus YPL106C, strain sse1, hits give low values 0.116 | locus YPL240C, strain hsp82, hits give low values 0.0634 | locus YPL256C, strain CLN2, hits give low values 0.147
